Screens as filed in PubChem BioAssay.
Six1-Eya2 blk = blocks human Six1 binding to Eya2; 360,000 tested, 0.56% active; activity change, % (test concentration not listed); Q15475+O00167; AlphaScreen GST-Six1/His-Eya2 binding, biochemical; stronger effect = lower value; in the data active = activity change below about -65%; inconclusive = mostly about -30% to -63%; also: % is scaled to controls: 0 for no effect and ±100 for the full control effect
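Six1/Eya2 binding was read as AlphaScreen signal after compounds were pinned into GST-Six1 plus His-tagged Eya2 (5X stock 250/500 nM) in pH 8.0 Tris/NaCl/TCEP buffer, beads added, then incubated 1 h, 37 C, dark.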
CtBP-E1A inh = blocks the CtBP interaction with E1A; AlphaScreen GST-E1A/His-CtBP binding, 1536-well; stronger effect = lower value; activity change, % (test concentration not listed); 340,000 tested, 0.49% active; in the data active = activity change below about -65%; inconclusive = mostly about -30% to -63%; also: % is scaled to controls: 0 for no effect and ±100 for the full control effect
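Protein mix (5X: 125 nM each GST-E1A, His-CtBP) was incubated with pinned compound 2 h at 37 deg C in dark, in 50 mM Tris pH 8.0 buffer with 300 mM NaCl. Glutathione donor and nickel acceptor beads followed; AlphaScreen signal read after 1 h.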
HP1b binding inh = inhibitors of HP1-beta chromodomain binding to methylated histone tails; AlphaScreen HP1-beta / biotin-H3K9me3 peptide binding; Potency, µM (doses to about 114 µM), without a hit: at the top dose activity change, negative = inhibition, usual class: inhibitors; 390,000 tested, 0.56% active; AID 540317; also: potency is read from the fitted curve at half-maximal effect; nearly all actives have a fitted effect of over 70% in size
Target sequence (P83916 whole entry, looked up): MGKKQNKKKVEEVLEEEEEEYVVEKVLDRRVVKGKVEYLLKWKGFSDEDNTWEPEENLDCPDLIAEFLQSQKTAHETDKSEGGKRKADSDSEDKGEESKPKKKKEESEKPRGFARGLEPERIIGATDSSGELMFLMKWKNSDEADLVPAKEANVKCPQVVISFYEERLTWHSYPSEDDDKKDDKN
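Compound inhibition of the preformed complex between 50 nM HP1-beta and 50 nM biotinylated H3K9me3 peptide was read by AlphaScreen. Buffer was PBS pH 7.4 with 0.01% Tween-20. Incubations ran 30 min at room temperature, with 10 ug/mL donor/acceptor beads.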
G9a inh = G9a (human) methyltransferase inhibition | Q96KQ7 | G9a H3K9 monomethylation, AlphaScreen, 2 h | Potency, µM (doses to about 102 µM), inactives show at the highest dose activity, negative = inhibition, usual class: inhibitors | 350,000 tested, 8.8% active | AID 504332; also: potency is read from the fitted curve at half-maximal effect; % is scaled to controls: 0 for no effect and ±100 for the full control effect; nearly all actives have a fitted effect of over 75% in size
Target sequence (Q96KQ7 913-1193 limits assumed): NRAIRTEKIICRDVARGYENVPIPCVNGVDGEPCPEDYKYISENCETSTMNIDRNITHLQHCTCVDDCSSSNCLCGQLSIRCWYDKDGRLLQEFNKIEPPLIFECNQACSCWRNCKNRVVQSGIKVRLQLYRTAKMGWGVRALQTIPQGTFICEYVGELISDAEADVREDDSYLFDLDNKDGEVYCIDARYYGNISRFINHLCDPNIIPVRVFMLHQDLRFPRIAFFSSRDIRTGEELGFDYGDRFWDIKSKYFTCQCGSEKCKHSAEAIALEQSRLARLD
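Quantitative HTS format: methyltransferase activity on a biotin-tagged H3K9 peptide is measured by AlphaScreen, using a rabbit anti-monomethyl-H3K9 antibody with streptavidin donor and anti-IgG acceptor beads. Final levels are 20 nM enzyme, 500 nM peptide, 20 uM SAM; 2 h RT.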
JMJD2A Tudor inh = inhibitors of human JMJD2A Tudor domain | O75164 | AlphaScreen JMJD2A-Tudor / H3K4me3 peptide binding | Potency, µM (top dose mostly 114 µM), for the others: top-dose activity change, negative = inhibition, most hits filed as inhibitors | 390,000 tested, 4.4% active; also: potency is read from the fitted curve at half-maximal effect; % is scaled to controls: 0 for no effect and ±100 for the full control effect; nearly all actives have a fitted effect of over 50% in size
BAZ2B inh = BAZ2B (human) inhibition; Potency, µM (highest dose often 114 µM), inactives show top-dose activity change, negative = inhibition, actives largely listed as inhibitors; Q9UIF8; 360,000 tested, 4.4% active; AlphaScreen BAZ2B-H3K14Ac peptide displacement; also: potency is read from the fitted curve at half-maximal effect; % is scaled to controls: 0 for no effect and ±100 for the full control effect; nearly all actives have a fitted effect of over 60% in size
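BAZ2B 50 nM plus b-H3(5-23)K14Ac 50 nM, PBS pH 7.4/0.01% Tween-20, 30 min RT; compound added (max 110 uM), 30 min RT; streptavidin donor/Ni-chelate acceptor beads 10 ug/mL final, 20 min dark; AlphaScreen read.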
* hit, by the source's call; ? = inconclusive; . = no result shown; [ ] = another dose, or the depositor's remark. Sampled rows, rich in hits. Any-hit rate of the full collection: about 10%. Unless noted, calls follow the shape of the dose curve; as a rule, active = well fitted inhibition curve with a large enough effect; inconclusive = small, poorly fitted or top-dose-only effect; inactive = no such curve, though single readings can be large or run the other way.

SMILES	Six1-Eya2 blk	CtBP-E1A inh	HP1b binding inh	G9a inh	JMJD2A Tudor inh	BAZ2B inh
CCCCOc1[nH]c2nc(-c3ccco3)n(Cc3ccco3)c(=N)c2c1C#N	-19	-14	-2%	?	?	-30%
COCCN1C[C@@H](CO)O[C@@H](n2cnc3c(NCC(C)C)ncnc32)C1	0	1	.	.	.	.
COc1ccc(N=Nc2cc(OC)c(N)cc2OC)cc1	?	?	50µM*	.	45µM*	.
CN(C)C(=O)c1ccc(NC(=O)c2cc(-c3ccco3)nc3ccccc23)cc1	5	0	?	72%	40µM*	-15%
O=C1CC(c2ccc(O)c(O)c2)Oc2c1ccc(O)c2O (stereo not drawn)	-26	0	?	-190%[59 µM]	8.9µM*	10µM*
N#Cc1nc(-c2cccs2)oc1NCc1ccc2c(c1)OCO2	-20	-18	?	45µM*	18%[11.4 µM]	?
Cc1nc(SCC(=O)NC(=O)NC2CCCCC2)nc(C)c1C	0	3	38%	14µM*	-26%	11%
CCN(CC)C(=O)c1c(-c2ccccc2)c(-c2ccccc2)nn(C)c1=O	.	.	32%	-7%[59 µM]	-14%	-2%
Cc1c(N2C(=O)/C(=C3/C(=O)N(C)c4ccccc43)SC2=S)c(=O)n(-c2ccccc2)n1C	2	8	25%	?	-4%	3%
O=C1/C(=C/Nc2ccc3c(c2)OCO3)CCc2ccccc21	-14	4	?	1.8µM*	-42%	-38%
CC(=O)c1ccc(NC(=O)c2ncn(-c3ccccc3)n2)cc1	.	.	11%	-2%[59 µM]	-15%	5%
Cc1ccc(C(C)C)c(OCCNS(C)(=O)=O)c1	9	5	24%	15%[59 µM]	-8%	2%
CCC(CC)NCC(O)COc1ccc(Br)cc1 (stereo not drawn)	4	-6	?	-42%	1µM*	28µM*
Cc1ccccc1CNCc1cccnc1	-6	9	-3%	0%[59 µM]	-9%	7%
CCc1ccccc1NC1=NCC(=O)N1Cc1ccccc1	3	-2	32%	45µM*	0%	79µM*
O=C(NC(=S)Nc1cc(Cl)ccc1O)c1cccc(Br)c1	-3	.	6%	71µM*	-10%	-4%
COC(=O)[C@]12CCCCC=C1N(Cc1ccc3c(c1)OCO3)C(=O)[C@H](CC(=O)NCC13CC4CC(CC(C4)C1)C3)C2	-16	3	.	.	.	.
CC(C)C(=O)NC(c1ccco1)c1ccc2cccnc2c1O (stereo not drawn)	-93*	-91*	31%	6%[59 µM]	79µM*	.
CCOc1ccc(C(c2c(O)cc(C)n(CCOC)c2=O)N2CCN(c3ccccc3F)CC2)cc1 (stereo not drawn)	.	.	18%[57 µM]	?	-29%	-1%
O=C1/C(=C/c2ccc(Cl)cc2)SC(=S)N1CCC(=O)N1CCCCC1CCO (stereo not drawn)	-9	-11	-15%	-26%	?	?
Cc1cc(C(F)F)n2nc(C(=O)Nc3ccc(C(C)C)cc3)nc2n1	.	.	16%	-22%[59 µM]	-9%	-2%
CC(NC(=O)COc1cccc(Br)c1)C(=O)O (stereo not drawn)	10	-7	44%	50µM*	0%	5%
CC(C)Oc1ccc(C2c3c(oc4ccccc4c3=O)C(=O)N2CCCN2CCOCC2)cc1 (stereo not drawn)	0	-1	8%	?	-23%	?
O=C(c1ccc(Cl)c(S(=O)(=O)N2CCCC2)c1)N1CCN(c2ccc(F)cc2)CC1	-2	25	-14%	45µM*	?	56µM*
O=C(CN1CCCCC1)N/N=C/c1ccc(Cl)cc1	5	.	43%	27%	-7%	?
COc1ccc(C2/C=C\CN(Cc3ccc(N(C)C)cc3)CC(=O)N2Cc2ccc(F)cc2)cc1 (stereo not drawn)	?	-29	?	?	25µM*	32µM*
O=C(Nc1nc(-c2ccccn2)cs1)c1ncc(Cl)c(Cl)c1Cl	?	-74*	29%	.	-25%	-6%
O=C(O)c1cccc(NC2=C(n3nnc4ccccc43)C(=O)c3ccccc3C2=O)c1	1	-3	32%	.	-4%	?
Cc1cc(NC(=O)N(C)CCc2c(C)nn(C)c2C)ccc1Br	.	.	20%	10%[59 µM]	-11%	-5%
